Source: PubChem BioAssay (National Center for Advancing Translational Sciences (NCATS))
Shown are actives, neighbours in structure and some others; about 6.5% of the full set was active somewhere.
IL1B secr inh – inflammasome signaling inhibition, IL-1 beta readout; THP-1 LPS/ATP IL-1B secretion, AlphaLISA, 16 h; hits give low values; activity change, % at 57.5 µM; 4.7% of 360,000 active; in the data active = activity change below about -50%; inconclusive = mostly about -30% to -49%; also: % is scaled to controls: 0 for no effect and ±100 for the full control effect
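THP-1 cells pretreated 1 hr with compounds (up to 57.5 uM final), then stimulated with LPS (250 ng/mL final) plus ATP (1.25 mM final); secreted IL-1B measured by AlphaLISA after 16 hr, decreased signal indicating inhibition.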
HepG2 viability – HepG2 cytotoxicity, counter-screen for TGF-b inhibitors | HepG2 CAGA-GFP viability, ATP luminescence, 18 h | Potency, µM (highest dose often 46.1 µM), inactives show at the top dose activity change, negative = cytotoxicity, usual class: cytotoxic | 0.76% of 410,000 active | AID 588856; also: potency is read from the fitted curve at half-maximal effect
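CellTiter-Glo luminescence gave cytotoxicity after 18 hours at 37 degrees C. The cells were HepG2 CAGA-GFP in 1% FBS DMEM, stimulated with 500 pg/mL TGF-beta after compound addition. %Activity was normalised to no-cell wells (complete cell-killing) and DMSO (no toxicity), and curves were fitted and classified.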
HT1080 IDH1KD tx – toxicity to HT-1080 IDH1 knockdown cells (counter line). 2% of 360,000 active. AID 686971. HT-1080 IDH1 knockdown viability, ATP luminescence, 48 h. Potency, µM (top dose mostly 46.1 µM), for inactives: top-dose activity, negative = toxicity, hits mostly cytotoxic;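 also: potency is read from the fitted curve at half-maximal effect; 0% = DMSO wells and -100% = cell-free medium wells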
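Using the IDH1-knockdown HT-1080 line run in the same batch and compound series as the NT line, viability after 48 h at 37 °C was determined by CellTiter-Glo luminescence and expressed as % activity.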
HT1080-NT tox – kills 2HG-producing HT-1080-NT fibrosarcoma cells | HT-1080-NT fibrosarcoma viability, CellTiter-Glo ATP luminescence, 48 h | Potency, µM (highest dose often 46.1 µM), without a hit: at the top dose activity, negative = less viability, usual class: cytotoxic | 1.6% of 360,000 active;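 also: NT is the 2HG producing partner of a matched IDH1 knockdown line; potency is read from the fitted curve at half-maximal effect; 0% = DMSO-treated cells and -100% = media-only wells without cells; nearly all actives have a fitted effect of over 55% in size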
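A 48-hour cytotoxicity screen used HT-1080-NT cells plated 2 hours before compound delivery. ATP-based CellTiter-Glo luminescence measured viability, normalized to DMSO and no-cell controls.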
TGFb inhibitor – TGF-b pathway inhibition | HepG2 CAGA-GFP TGF-b/SMAD3 reporter, GFP fluorescence, 18 h; TGF-beta stimulated, 500 pg/mL final | Potency, µM (doses to about 46.1 µM), inactives show top-dose activity, negative = inhibition, actives largely listed as inhibitors | 1.2% of 410,000 active | AID 588855; also: potency is read from the fitted curve at half-maximal effect; % is scaled to controls: 0 for no effect and ±100 for the full control effect; nearly all actives have a fitted effect of over 65% in size
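Using HEPG2 CAGA-GFP reporter cells at 1000 cells/well, we pinned test compounds, stimulated with recombinant TGF-beta (500 pg/mL final) and measured total well GFP after 18 h.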
Giardia killer – Giardia lamblia killing; Giardia lamblia trophozoite viability; activity change, % at 7.66 µM, hits read low; 0.15% of 340,000 active; in the data active = activity change below about -80%; inconclusive = between about -30% and that limit;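 also: parasites exposed to compound for two days anaerobically before the ATP read; % is scaled to controls: 0 for no effect and ±100 for the full control effect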
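Luminescence from cellular ATP indicates surviving trophozoites (100 cells/well) following 48 hrs anaerobic compound treatment at 37 deg C; signal develops 15-30 min at room temperature.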
* marks the source's active call; other numbers are inactive results; ? = inconclusive; . = not tested or not shown; [ ] = another dose, or the depositor's remark. Unless noted, calls follow the shape of the dose curve; as a rule, active = well fitted curve in the direction sought with a large enough effect; inconclusive = small, poorly fitted or top-dose-only effect, or another doubt; inactive = no such curve, though single readings can be large; an effect the other way counts as inactive or inconclusive.

SMILES	IL1B secr inh	HepG2 viability	HT1080 IDH1KD tx	HT1080-NT tox	TGFb inhibitor	Giardia killer
CC(=O)/C(C[N+]1(C)CCCCC1)=N\O	13.6	-16.9%	13.3%	4.3%	-25.4%	30.6
NS(=O)(=O)c1ccc(N/N=C/C=C/c2ccccc2[N+](=O)[O-])cc1	-54.3*	4.3%	-18.2%	-9.5%	-0.8%	6.2
CCC(CO)Oc1cc(NCc2ccc(Cl)cc2Cl)c2ncn(C(C)C)c2c1 (stereo not drawn)	78.4	-72.1%	?	?	20µM*	0.4
C/C(=N\NC(=O)c1ccccc1Cl)c1ccccn1	117.5	-13.5%	?	?	?	-12.3
CCOC(=O)C1=CCN(S(=O)(=O)c2cccc(Cl)c2)C1c1cccc(C)c1 (stereo not drawn)	-20.4	-25.0%	-0.6%	-23.7%	-19.3%	.
COc1cccc(-c2noc(Cn3nc(C)c([N+](=O)[O-])c3C)n2)c1	-16.2	2.4%	3.8%	2.6%	35.2%	19.5
Oc1ccc(Nc2nc(-c3ccccc3O)nc3ccccc23)cc1	-64.7*	-38.8%	-27.6%	?	?	-25.4
CCOC(=O)c1sc(NC(=O)CN(CC(C)C)CC(C)C)c(C(=O)OCC)c1C	14.0	-2.8%	5.4%	1.2%	20.4%	-8.5
CN(CCC#N)C(=O)COC(=O)c1ccccc1C(=O)c1ccc(Cl)c([N+](=O)[O-])c1	-105.6*	0.4%	16.4µM*	10.3µM*	5.9%	-11.2
Cc1cccc(Cl)c1OCCCN1CCOCC1	28.9	10.9%	-0.6%	0.1%	1.7%	20.0
Cn1cc([C@@H]2C[C@H]3CN(Cc4cccc(Cl)c4)C(=O)[C@]34CCCN24)c(-c2ccccc2)n1	-80.0*	0.0%	-24.2%	-18.9%	?	7.6
CCCCN(C(=O)C(C)N1C(=O)c2ccccc2C1=O)c1c(N)n(CCCC)c(=O)[nH]c1=O (stereo not drawn)	-1.2	2.4%	0.6%	1.2%	-3.8%	16.8
Oc1ccc(N=Cc2ccc(-c3cccs3)s2)cc1	14.1	7.94µM*	10µM*	-27.9%[9.24 µM]	11.2µM*	-26.7
N#C/C(=C\c1ccc(O)c(Br)c1)C(=O)NCc1ccccc1	27.7	-12.0%	-29.2%	-23.4%	-2.5%	2.3
Cc1ccc(-n2ncc3c(N4CCN(Cc5ccccc5)CC4)ncnc32)cc1	.	6.4%	.	.	6.1%	.
Cc1nc(N/N=C/c2ccc(O)cc2O)cc(N2CCOCC2)n1	-99.1*	-38.8%	4.11µM*	?	38.2%	-2.2
CCOC(=O)c1ccc2nc(NC(=O)C(C)C)sc2c1	0.0	-28.1%	1.7%	-0.8%	?	-19.5
O=C(O)c1ccc2c(c1)C(=O)N(CCCCCCCN1C(=O)c3ccc(C(=O)O)cc3C1=O)C2=O	46.4	2.4%	-0.4%	6.0%	5.9%	-11.5
Oc1ccccc1N1CCN(Cc2ncc(-c3ccccc3)o2)CC1	-52.8*	-2.0%	-14.1%	-20.1%	1.5%	8.5
CN(C)CCCNc1c2c(nc3ccccc13)CCC2	-68.7*	-35.1%	-18.8%	-28.8%	?	10.3
COc1ccc(C(=O)/C=C/c2ccc(N(C)C)cc2)c(OC)c1	-100.1*	-7.9%	?	?	154.4%	51.7
Cc1nccn1-c1ccc(C(F)(F)F)cc1NC=O	22.7	1.3%	6.3%	9.2%	-11.9%	-28.6
Cc1ccc(/C=N/NC(=O)NC2CCCCC2)o1	-15.2	-4.3%	-2.4%	-5.6%	-5.1%	0.2
COc1ccc(-c2ccc(C(=O)NCc3cccs3)c3occc23)c(C)c1	-22.5	-11.0%	?	?	?	.
CCOC(=O)Cc1csc(NC(=O)c2ccc(S(=O)(=O)N3CCCC3)cc2)n1	-53.5*	-34.7%	-1.0%[9.24 µM]	?	-6.5%	-10.4
SMILES	IL1B secr inh	HepG2 viability	HT1080 IDH1KD tx	HT1080-NT tox	TGFb inhibitor	Giardia killer
CCOc1ccc(OCC)c(S(=O)(=O)NCCOC23CC4CC(CC(C4)C2)C3)c1	-2.1	0.4%	-29.1%	-2.8%	?	-18.6
COc1cc(CNCc2ccccc2)cc(Cl)c1OC	-22.9	-6.9%	-15.1%	-0.7%	-2.0%	10.0
CCC(NC(=O)C1(C)CC1(Br)Br)c1ccc(C)cc1 (stereo not drawn)	9.5	7.4%	0.3%	0.8%	-2.5%	5.4
COc1ccc(N2CCN(/C(=N\S(=O)(=O)c3ccc(C)cc3)Nc3nc(C)cc(C)n3)CC2)cc1	11.2	-23.6%	5.0%	3.6%	-1.7%	10.9
O=[N+]([O-])c1ccc(N=Nc2c(O)[nH]c3ccc(F)cc23)cc1	-10.4	-0.2%	16.9%	20.3%	-0.5%	-12.6
COc1ccccc1CNC(=O)c1cc2c(C)nn(Cc3ccc(F)cc3)c2s1	-52.0*	-9.8%	-12.7%	-14.5%	-2.5%	-5.0
CCCCCOC(=O)C1=C(C)Nc2nnnn2C1c1ccccc1Cl (stereo not drawn)	8.8	-108.9%	20.6µM*	13µM*	?	-4.9
CC(C)Cc1ccc(-c2cc3nc(NCCCn4ccnc4)ccn3n2)cc1	-2.3	-52.2%	?	16.4µM*	?	.
COc1ccc(/C=C/C(=O)Nc2cccc(S(=O)(=O)N3CCOCC3)c2)cc1OC	9.8	-2.6%	1.1%	-1.1%	13.8%	-10.2
OCC1OC(n2cnc3ncccc32)C(O)C1O (stereo not drawn)	16.1	-31.2%	?	20.6µM*	?	.
COc1ccc(NC(=O)c2oc3ccccc3c2NC(=O)c2cc(=O)c3cc(Cl)ccc3o2)cc1	.	0.5%	.	.	-14.2%	.
O=C(OCC(=O)N1CCc2ccccc21)C1=COCCO1	-22.9	-9.9%	2.0%	4.0%	8.4%	31.2
CC1(C)CC(=O)C2=C(C1)c1c(ccc3ccccc13)NC2c1ccc(Br)o1 (stereo not drawn)	?	20µM*	?	?	-20.4%	16.8
Cc1[nH]nc(C(=O)NN=Cc2ccccc2Cl)c1N=NN(C)C	-12.2	20µM*	23.1µM*	20.6µM*	10µM*	31.9
O=C(N/N=C/c1ccccc1Cl)c1n[nH]c2c1CCCC2	-12.2	-32.6%	2.3%	3.4%	4.5%	-20.3
CCCCSc1nnc(-c2ccc(OC)cc2)n1C	0.0	-1.0%	-0.4%	4.4%	9.1%	-9.3
CCOc1ncccc1C(=O)NCC(c1ccco1)N1CCCCC1 (stereo not drawn)	-6.9	6.3%	7.0%	8.8%	-4.4%	9.1
O=C(N/N=C/C(Cl)=C\c1ccccc1)c1cnccn1	-81.9*	-5.4%	15.3%	-2.9%	-4.8%	8.2
